Here are results for 82 compounds from PubChem BioAssay AID1362 (SRMLSC, 2008).

Structures are written as SMILES. In all, about 190,000 compounds went through this assay and about 4,000 (2.1%) were called active. Cut-off read from the data, not from the text of the source: active = inhibition above about 58%; inactive = the rest, inconclusive results apart; tested in S. cerevisiae. This excerpt belongs to a sample that is enriched for actives.

This experiment is described as follows: growth inhibition of WT strain, primary screen, mitochondrial fusion inhibitor project, WT and mutant strains, chemical genetic (AID 1362). Particulars: mitochondrial fusion phenotypic screen, at 10 µM.
The mark [1] stands for this setting: WT strain, growth inhibition, stronger effect = higher value.

Turning to `CCCOc1ccc(C(=O)NCCc2ccccc2)cc1`, the inhibition was -6.25% (inactive) under setting [1] and -16.2% (mutant strain inhibition).
As for `CCOC(=O)c1ccc[n+](CC(=O)Nc2ccccc2OC(F)F)c1`, the inhibition under setting [1] was -21.9% (inactive) and the inhibition (mutant strain inhibition) was found to be -5.87%.
As for `Fc1ccc(COc2cccc(-c3n[nH]c(=S)o3)c2)cc1`, the inhibition was -4.32% (inactive) under setting [1] and -2.8% (mutant strain inhibition).
As to `S=C(NCCc1ccccc1)NCc1ccccc1Cl`, the inhibition reads like this: under setting [1], 62% (active); (mutant strain inhibition) 35.9%.
For the compound `COC(=O)c1c(C)[nH]c(C)c1-c1ccc([N+](=O)[O-])cc1`, the inhibition runs as follows: under setting [1], 53% (inactive); (mutant strain inhibition) 55.8%.
The like results for `CC(C)(CNCC(O)c1ccccc1)N1CCOCC1` (centres undefined) were, in that order, 64% (active) and 5.08%.
The matching figures for `Cc1cccc(NC(=S)N2CCCC(c3nc4ccccc4[nH]3)C2)c1` (centres undefined): -10.4% (inactive) and 0.82%.
The matching figures for `C=CCn1c(=N)n(CC(O)COc2ccc(OC)cc2)c2ccccc21` (centres undefined): 10.5% (inactive) and -4.41%.
In the case of `CC(=O)N(CCCN(C)C)c1nc2ccc(C)cc2s1`, the inhibition by setting is: under setting [1], -12.7% (inactive); (mutant strain inhibition) -0.04%.
The matching figures for `COC(=O)C1=C(C)N(C)C(=S)NC1c1cc(OC)ccc1OC` (centres undefined): 4.73% (inactive) and 3.84%.
The like results for `COc1ccc(-n2c(C)cc(C(=O)CSc3nnc(-c4cccs4)o3)c2C)cc1` were, in that order, 4.34% (inactive) and 23%.
Take `Cc1ccc(-c2csc(N(Cc3ccco3)C(=O)c3cccs3)n2)cc1`: the inhibition runs as follows: under setting [1], 67.6% (active); (mutant strain inhibition) 34.4%.
The matching figures for `O=C(Nc1ccccc1N1CCCCC1)c1ccc2nccnc2c1`: 26.1% (inactive) and 32.9%.
In the case of `Cc1nnc(SCc2cccc(Cl)c2)n(N)c1=O`, the inhibition is, setting by setting: under setting [1], -3.17% (inactive); (mutant strain inhibition) -5.61%.
The matching figures for `O=C(COC(=O)CNS(=O)(=O)c1ccccc1)NC12CC3CC(CC(C3)C1)C2`: 4.93% (inactive) and -2.93%.
The matching figures for `O=C(/C=C/c1ccc(Cl)cc1)N1CCN(c2ccccc2[N+](=O)[O-])CC1`: 65.4% (active) and 39.2%.
The like results for `CCCCc1nnc(NC(=O)CSc2nc(N)cc(=O)[nH]2)s1` were, in that order, -9.03% (inactive) and -14.2%.
Turning to `CSc1ccc(C(=O)C2CCCN(C(=O)c3ccc(C)nc3)C2)cc1` (centres undefined), the inhibition is 0.28% (inactive) under setting [1] and -10.8% (mutant strain inhibition).
As for `O=C(CSc1nnc(Nc2ccccc2)s1)Nc1cccnc1Cl`, the inhibition by setting is: under setting [1], -3.41% (inactive); (mutant strain inhibition) -15.4%.
On to `NC(=O)C[n+]1cccc(C(N)=O)c1`, for which the inhibition under setting [1] was -12.7% (inactive) and the inhibition (mutant strain inhibition) is -23.1%.
The like results for `O=C(Nc1ccc(NC(=O)c2ccco2)c(Cl)c1)c1cccc([N+](=O)[O-])c1` were, in that order, 2.21% (inactive) and 16.7%.
The like results for `CCN1CN(Cc2ccccc2)CNC1=S` were, in that order, 1.7% (inactive) and 0.04%.
In the case of `CC1CC(C)CN(CCC(=O)Nc2ccc3c(c2)CCC3)C1` (centres undefined), the inhibition was 2.25% (inactive) under setting [1] and 2.32% (mutant strain inhibition).
For the compound `CC(C(=O)N=Nc1c(O)n(C)c2ccc(Br)cc12)n1cnc2ccccc2c1=O` (centres undefined), the inhibition under setting [1] is 17.8% (inactive) and the inhibition (mutant strain inhibition) worked out at 30.6%.
The like results for `COc1cc(/C=N/O)cc(Br)c1OCc1cccc(Cl)c1` were, in that order, 91.4% (active) and 76.3%.
The like results for `CC1CCN(C(=S)c2cccc(O)c2)CC1` were, in that order, -7.57% (inactive) and 21.7%.
The matching figures for `Cc1cccc(C)c1NC(=O)C1(C)c2cccc[n+]2CC(=O)N1Cc1cccs1` (centres undefined): -7.87% (inactive) and 0.75%.
Consider `COc1ccc(NC(=O)COC(=O)CNC(=O)C2CCCCC2)cc1`, for which the inhibition was -11.9% (inactive) under setting [1] and 12.1% (mutant strain inhibition).
The matching figures for `CC(=O)N1CCN(S(=O)(=O)c2c(F)cc(F)c(Cl)c2F)CC1`: -3.19% (inactive) and 3.15%.
For the compound `COc1ccc(-c2cc(-c3ccc(N)cc3)nc(N)c2C#N)cc1OC`, the inhibition is, setting by setting: under setting [1], 42.1% (inactive); (mutant strain inhibition) -0.07%.
The like results for `O=S(=O)(NCCOc1cccc2cccnc12)c1ccc(F)cc1` were, in that order, 0.13% (inactive) and 5.48%.
The like results for `CC(C)c1ccc(Nc2nnc(SCC(=O)c3nnc(-c4ccccc4)o3)s2)cc1` were, in that order, 70.5% (active) and 55.7%.
The like results for `COC(=O)Cc1ccc(Oc2ncc(C(F)(F)F)cc2Cl)cc1` were, in that order, 13.6% (inactive) and 17.5%.
As for `Cc1cc(C)c(C#N)c(SCC(=O)Nc2ccccc2)n1`, the inhibition is, setting by setting: under setting [1], 9.11% (inactive); (mutant strain inhibition) -9.66%.
The like results for `O=C(CN1C(=O)/C(=C\c2ccc(C(F)(F)F)cc2)Sc2ccccc21)NCc1ccco1` were, in that order, 49% (inactive) and 3.15%.
The matching figures for `CCC(=O)Nc1ccc2nc(C)n(Cc3ccccc3Cl)c(=O)c2c1`: 62.4% (active) and 62.2%.
Turning to `Cc1ccc(SCCC(=O)OCC(=O)Nc2ncc(Cl)cc2Cl)cc1`, the inhibition is, setting by setting: under setting [1], 2.29% (inactive); (mutant strain inhibition) 2.8%.
Regarding `CCOC(=O)c1sc(=NC(=O)/C=C/c2cccs2)n(C)c1C`, the inhibition is 11.4% (inactive) under setting [1] and -7.32% (mutant strain inhibition).
The matching figures for `c1ccc(CN2CCC(N=C3NN=C(c4ccc5c(c4)OCCO5)CS3)CC2)cc1`: 10.8% (inactive) and 33%.
The like results for `Cc1cccc(-c2ncc(CN3CCC(CO)(CCCc4ccccc4)CC3)cn2)c1` were, in that order, 84.8% (active) and 70.5%.
The like results for `CCOc1cc(/C=N/O)cc(Br)c1OC` were, in that order, -2.36% (inactive) and -20.3%.
As to `O=c1cnnc(Nc2ccccc2F)[nH]1`, the inhibition is -19.8% (inactive) under setting [1] and -21.4% (mutant strain inhibition).
The matching figures for `COc1ccc(Nc2cc(C)nc(-n3nc(C)cc3C)n2)cc1`: 76.8% (active) and 68.7%.
As to `CCCN(CCC)c1ccc(C(O)c2nnc(-c3ccccc3)o2)cc1` (centres undefined), the inhibition under setting [1] was 76.5% (active) and the inhibition (mutant strain inhibition) was 31.6%.
As for `O=C(c1ccco1)N1CCN(c2cccc(Cl)c2)CC1`, the inhibition is 7.68% (inactive) under setting [1] and -0.39% (mutant strain inhibition).
Regarding `CCN(CC)C(=O)Oc1ccc(OC(=O)N(CC)CC)cc1`, the inhibition is, setting by setting: under setting [1], -3.56% (inactive); (mutant strain inhibition) 8.46%.
`CN1CCCN(C(=O)C2CCCCC2)CC1`: the inhibition runs as follows: under setting [1], 2.94% (inactive); (mutant strain inhibition) -4.71%.
For `OC(COc1ccc2ccccc2c1)Cn1cncn1` (centres undefined), the inhibition runs as follows: under setting [1], 4.91% (inactive); (mutant strain inhibition) -2.41%.
Consider `CC(C)(C)NC(=O)c1ccc(Cn2cc(C(F)(F)F)ccc2=O)cc1`, for which the inhibition reads like this: under setting [1], 3.12% (inactive); (mutant strain inhibition) 11.4%.
For the compound `NS(=O)(=O)c1cccc(NC(=O)CSc2nc3ccccc3n2-c2ccccc2)c1`, the inhibition was -7.39% (inactive) under setting [1] and 1% (mutant strain inhibition).
The like results for `O=C(Nc1nnc(-c2ccccc2)o1)c1cc(-c2cccs2)nc2ccccc12` were, in that order, 70.4% (active) and 64.4%.
The like results for `O=c1cc(N2CCN(Cc3ccccc3)CC2)c(-c2ccccc2)n[nH]1` were, in that order, -12.8% (inactive) and -10.6%.
The like results for `C/C(=N\NC(=S)NCc1ccccc1)C1CCCCC1` were, in that order, 47.2% (inactive) and 53.3%.
With `CC(C)C(=O)NCc1cc(-c2ccc(Cl)cc2)no1`, the inhibition under setting [1] is 1.64% (inactive) and the inhibition (mutant strain inhibition) amounted to -1.57%.
Turning to `O=C(CCc1ccccc1)NCc1cccnc1`, the inhibition by setting is: under setting [1], -0.16% (inactive); (mutant strain inhibition) 17.5%.
The matching figures for `COc1ccc(NC(=O)COc2ccc(C(=O)OCC(=O)N(C)C3CCS(=O)(=O)C3)cc2OC)cc1` (centres undefined): -3.64% (inactive) and 1.53%.
As for `Cc1ccc(C(=O)OC2CCCN(C)C2)cc1` (centres undefined), the inhibition runs as follows: under setting [1], -13.6% (inactive); (mutant strain inhibition) -3.26%.
With `O=S1(=O)CCC(NC(=S)SCc2ccccc2Br)C1` (centres undefined), the inhibition reads like this: under setting [1], -2.13% (inactive); (mutant strain inhibition) 13.4%.
The like results for `COc1ccc(C(=O)N2CC3(C)CC2CC(C)(C)C3)cc1OC` (centres undefined) were, in that order, -9.9% (inactive) and 6.2%.
The matching figures for `Cc1cccc(NC(=S)Nc2ccc(Br)cc2)c1`: -2.23% (inactive) and -3.76%.
In the case of `COc1cc(NC(=S)NCc2ccc(S(N)(=O)=O)cc2)cc(OC)c1`, the inhibition reads like this: under setting [1], -1.93% (inactive); (mutant strain inhibition) 4.18%.
The matching figures for `Cc1ccc(S(=O)(=O)CCC(=O)OCc2ccccc2)cc1`: 0.5% (inactive) and 13.9%.
The matching figures for `COc1ccc(Cn2c(-c3ccc(Cl)cc3)c[n+]3ccccc23)cc1`: 65.1% (active) and 49.9%.
For the compound `CCn1c(SCC(=O)Nc2cc(C)c(Cl)cc2OC)nnc1-c1ccco1`, the inhibition is, setting by setting: under setting [1], 23% (inactive); (mutant strain inhibition) 32.2%.
Regarding `CCOC(=O)C1CCN(c2ncnc3c2c(-c2ccccc2)cn3-c2ccc(C)cc2)CC1`, the inhibition reads like this: under setting [1], 14.7% (inactive); (mutant strain inhibition) 15.5%.
The matching figures for `CCn1c(N)c(Br)c(=O)[nH]c1=O`: -1.38% (inactive) and 6.81%.
The matching figures for `CCN(CC)C(=O)Cn1cc(S(=O)(=O)CC(=O)NCc2ccc3c(c2)OCO3)c2ccccc21`: -10.5% (inactive) and 4.73%.
As for `Fc1ccc(N2CCN(Cc3cnc(Oc4ccc(Br)cc4)s3)CC2)cc1`, the inhibition by setting is: under setting [1], 59% (active); (mutant strain inhibition) 34%.
`COC(=O)Cc1nc2ccccc2[nH]1`: the inhibition is, setting by setting: under setting [1], 16.6% (inactive); (mutant strain inhibition) 14%.
The matching figures for `CCCCN(CC(=O)NC(C)(C)C)C(=O)C(=O)Nc1ccc2c(c1)OCCO2`: -14.6% (inactive) and 11%.
`O=C(CO/N=C/c1ccc(OC(F)F)cc1)NCc1ccc(F)cc1`: the inhibition under setting [1] is 16.7% (inactive) and the inhibition (mutant strain inhibition) was 27%.
The like results for `CC1(C)C=C2[C@H]3CC[C@@H]4[C@@]5(C)CCC(=O)C(C)(C)[C@@H]5CC[C@@]4(C)[C@]3(C)CC[C@@]2(C(=O)O)CC1` were, in that order, 59.1% (active) and -18.6%.
The matching figures for `O=C(O)CSc1nccc2ccccc12`: -2.02% (inactive) and -7.45%.
Regarding `OC(c1nnc(-c2ccccc2)o1)c1cccs1` (centres undefined), the inhibition was -15.8% (inactive) under setting [1] and 5.68% (mutant strain inhibition).
The matching figures for `Cc1noc(C)c1CSCC(=O)Nc1nc2ccc(Oc3ccccc3)cc2s1`: 71.3% (active) and 34.8%.
Turning to `CC(C)CC(CO)N1CCN(C(=O)c2ccc(Cl)cc2Cl)CCC1=O` (centres undefined), the inhibition reads like this: under setting [1], -10.3% (inactive); (mutant strain inhibition) 1.82%.
The like results for `CCC(C)(C)c1ccc(Oc2ccc(NC(=O)COC(=O)C3=COCCO3)cc2)cc1` were, in that order, 60.5% (active) and 33.7%.
`O=[N+]([O-])c1ccccc1NCc1ccc(Cl)cc1`: the inhibition reads like this: under setting [1], 21.2% (inactive); (mutant strain inhibition) 13.9%.
For `COc1ccccc1N1N=C(c2cccs2)CC1c1ccccc1` (centres undefined), the inhibition by setting is: under setting [1], 52.7% (inactive); (mutant strain inhibition) 33.7%.
In the case of `COc1ccc(N2CCN(CCNC(=O)c3nnc(Cc4c(F)cccc4Cl)o3)CC2)cc1`, the inhibition was 82.5% (active) under setting [1] and -0.13% (mutant strain inhibition).
The like results for `COc1ccc(N2CCN(Cc3ccc(Br)s3)CC2)cc1` were, in that order, 20.2% (inactive) and 14.9%.
The like results for `CCC(=O)c1ccc(N2CCN(C(=O)c3cc([N+](=O)[O-])ccc3F)CC2)c(F)c1` were, in that order, 10.4% (inactive) and 5.39%.

For orientation: inhibition means the relative decrease from the control value, in per cent.
